A short description of assay [1]: qHTS assay to test for compound auto fluorescence at 535 nm (green) in HEK293 cells (AID 720680). (In general: In qHTS, concentration-response curves come from the screen itself.)
Assay [2] can be described thus: qHTS assay to test for compound auto fluorescence at 460 nm (blue) in HEK293 cell free culture (AID 720681). In outline:
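Compounds were added to cell-free DMEM with 10% FBS and fluorescence read directly. The blue channel used 405 nm excitation and 460 nm emission, with triamterene as the reference fluorophore.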

Assay [3] is described as follows: qHTS assay to test for compound auto fluorescence at 535 nm (green) in HEK293 cell free culture (AID 720682). In outline:
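Using fluorescein as calibrant, autofluorescence was quantified at 485/535 nm in cell-free DMEM containing 10% FBS after pintool addition of compound or vehicle.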

Assay [4] is described as follows: qHTS assay to test for compound auto fluorescence at 590 nm (red) in HEK293 cell free culture (AID 720683). A digest of the protocol: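 Cell-free wells of DMEM with 10% FBS received compound, and intrinsic fluorescence was read at excitation/emission 540/590 nm. Values expressed as equivalence to Rose Bengal sodium.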
Assay [5] is described as follows: qHTS assay to test for compound auto fluorescence at 590 nm (red) in HepG2 cell free culture (AID 720684). A digest of the protocol:
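Compound was pinned into wells holding MEM with 10% FBS and no cells, and red fluorescence was read at Ex/Em 540/590 nm. Signal is expressed as auto fluorescence equivalency relative to Rose Bengal sodium.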

Assay [6] can be described thus: qHTS assay to test for compound auto fluorescence at 460 nm (blue) in HepG2 cell free culture (AID 720685). In outline:
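Compound (23 nL) or DMSO pinned into cell-free MEM with 10% FBS; blue fluorescence read at 405/460 nm excitation/emission, expressed as auto-fluorescence equivalency to triamterene.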

Assay [7] can be described thus: qHTS assay to test for compound auto fluorescence at 535 nm (green) in HepG2 cell free culture (AID 720686).
Assay [8] in a line: qHTS assay to test for compound auto fluorescence at 460 nm (blue) in HepG2 cells (AID 720687). In outline: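 HepG2 cells in MEM with 10% FBS, attached overnight at 37 C, were exposed to compound or DMSO for 1 hr at 37 C, 5% CO2. Blue fluorescence was read at 405/460 nm, with triamterene as reference fluorophore.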
Assay [9] has as its target Glucocorticoid receptor (Homo sapiens) (UniProt P04150). Nature of the assay: qHTS assay to identify small molecule agonists of the glucocorticoid receptor (GR) signaling pathway (AID 720691; active = well fitted activation curve with a large enough effect in the signal ratio in the repeat runs, not every such curve was filed as active; the % refers to the signal ratio; note: potency is the fitted concentration of half-maximal effect). In outline: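 GR-bla HeLa cells carrying a GRE-driven beta-lactamase reporter, exposed to compounds for 18 h at 37 C. Reporter activation read as fluorescence after 2 h with LiveBLAzer B/G FRET substrate at room temperature.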

For assay [10] the target is unchanged. In words: qHTS assay to identify small molecule antagonists of the glucocorticoid receptor (GR) signaling pathway (AID 720692; active = well fitted inhibition curve with a large enough effect in the signal ratio in the repeat runs, not every such curve was filed as active; the % refers to the signal ratio). A digest of the protocol: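 GR-bla HeLa cells carrying a GRE-driven beta-lactamase reporter received compound after 4 h plating, then dexamethasone (5 nM final). After 18 h at 37C, the FRET substrate was loaded for 2 h at room temperature and fluorescence read.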

A short description of assay [11]: qHTS assay to identify small molecule antagonists of the glucocorticoid receptor (GR) signaling pathway - cell viability counter screen (AID 720693). Note: nearly all actives have a fitted effect of over 55% in size.
Assay [12] in a line: qHTS assay for identifying genotoxic compounds that show differential cytotoxicity against isogenic chicken DT40 cell lines with known DNA damage response pathways - wild type cell line (AID 743012). Note: nearly all actives have a fitted effect of over 60% in size. A digest of the protocol: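 Wild-type DT40 cells (300/well) exposed to compounds for 40 hours at 37 C/5% CO2. Viability read by CellTiter-Glo luminescence after 30 min at room temperature.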

A short description of assay [13]: qHTS assay for identifying genotoxic compounds that show differential cytotoxicity against isogenic chicken DT40 cell lines with known DNA damage response pathways - Rev3 mutant cell line (AID 743014). Note: nearly all actives have a fitted effect of over 55% in size.
Assay [14] can be described thus: qHTS assay for identifying genotoxic compounds that show differential cytotoxicity against isogenic chicken DT40 cell lines with known DNA damage response pathways - Rad54/Ku70 mutant cell line (AID 743015). Note: nearly all actives have a fitted effect of over 60% in size.
The nature of assay [15]: qHTS assay to identify small molecule antagonists of the androgen receptor (AR) signaling pathway - cell viability counter screen (AID 743033; note: nearly all actives have a fitted effect of over 45% in size).
A short description of assay [16]: qHTS assay to identify small molecule antagonists of the androgen receptor (AR) signaling pathway using the MDA cell line - cell viability counter screen (AID 743041; note: nearly all actives have a fitted effect of over 45% in size). In outline:
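MDA-kb2 AR-luc cells (MMTV-luciferase, AR/GR responsive) treated with compounds plus R1881 agonist for 16 h at 37C. CellTiter-Fluor added at 15.5 h; fluorescence read after 30 min in the same wells.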

For assay [17], the target named is Androgen receptor (Homo sapiens) (UniProt P10275). Nature of the assay: qHTS assay to identify small molecule antagonists of the androgen receptor (AR) signaling pathway (AID 743035; active = well fitted inhibition curve with a large enough effect in the signal ratio in the repeat runs, not every such curve was filed as active; the % refers to the signal ratio). A digest of the protocol:
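HEK293 cells stably carrying UAS-beta-lactamase reporter, 2,000/well, given compounds plus R1881 agonist and incubated 16 h at 37C. LiveBLAzer B/G FRET substrate then added for 2 h at room temperature before fluorescence reading.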

The target is the same in assay [18]. Nature of the assay: qHTS assay to identify small molecule agonists of the androgen receptor (AR) signaling pathway (AID 743036; active = well fitted activation curve with a large enough effect in the signal ratio in the repeat runs, with a control signal flat, not every such curve was filed as active; the % refers to the signal ratio). A digest of the protocol:
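In this Tox21 qHTS, 2,000 HEK293 AR-bla cells per well were incubated with compounds for 16 h at 37C and 5% CO2. Fluorescence intensity was recorded 2 h after adding LiveBLAzer B/G FRET substrate at room temperature.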

For assay [19] the target is unchanged. Nature of the assay: qHTS assay to identify small molecule agonists of the androgen receptor (AR) signaling pathway using the MDA cell line (AID 743040; note: nearly all actives have a fitted effect of over 20% in size). A digest of the protocol:
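MDA-kb2 breast carcinoma cells carrying MMTV-luciferase (responsive to AR and GR), plated 5 h then treated 16 h with compounds at 37C, 0% CO2. Read-out was ONE-Glo luminescence after 30 min at room temperature.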

For assay [20] the target is unchanged. In words: qHTS assay to identify small molecule antagonists of the androgen receptor (AR) signaling pathway using the MDA cell line (AID 743042; note: nearly all actives have a fitted effect of over 55% in size). In outline:
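MDA-kb2 breast carcinoma cells carrying MMTV-luciferase (AR/GR responsive) were co-treated with compounds and the agonist R1881 for 16 h at 37C. Inhibition read as ONE-Glo luminescence; CellTiter-Fluor fluorescence measured in parallel for cytotoxicity.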

Molecules are shown by their SMILES. Values without a mark were called inactive. Results filed as inconclusive are left out. The source made the active and inactive calls. Unless noted, calls come from the whole dose curve; as a rule, active = well fitted curve in the direction sought with a large enough effect in the repeat runs; inconclusive = weak or mixed curves; inactive = no such curve, though single readings can be large; an effect the other way counts as inactive or inconclusive.
% is set by controls: 0 for no effect and ±100 for the full control effect.

Sequence of Glucocorticoid receptor (Homo sapiens) (P04150 whole entry, looked up): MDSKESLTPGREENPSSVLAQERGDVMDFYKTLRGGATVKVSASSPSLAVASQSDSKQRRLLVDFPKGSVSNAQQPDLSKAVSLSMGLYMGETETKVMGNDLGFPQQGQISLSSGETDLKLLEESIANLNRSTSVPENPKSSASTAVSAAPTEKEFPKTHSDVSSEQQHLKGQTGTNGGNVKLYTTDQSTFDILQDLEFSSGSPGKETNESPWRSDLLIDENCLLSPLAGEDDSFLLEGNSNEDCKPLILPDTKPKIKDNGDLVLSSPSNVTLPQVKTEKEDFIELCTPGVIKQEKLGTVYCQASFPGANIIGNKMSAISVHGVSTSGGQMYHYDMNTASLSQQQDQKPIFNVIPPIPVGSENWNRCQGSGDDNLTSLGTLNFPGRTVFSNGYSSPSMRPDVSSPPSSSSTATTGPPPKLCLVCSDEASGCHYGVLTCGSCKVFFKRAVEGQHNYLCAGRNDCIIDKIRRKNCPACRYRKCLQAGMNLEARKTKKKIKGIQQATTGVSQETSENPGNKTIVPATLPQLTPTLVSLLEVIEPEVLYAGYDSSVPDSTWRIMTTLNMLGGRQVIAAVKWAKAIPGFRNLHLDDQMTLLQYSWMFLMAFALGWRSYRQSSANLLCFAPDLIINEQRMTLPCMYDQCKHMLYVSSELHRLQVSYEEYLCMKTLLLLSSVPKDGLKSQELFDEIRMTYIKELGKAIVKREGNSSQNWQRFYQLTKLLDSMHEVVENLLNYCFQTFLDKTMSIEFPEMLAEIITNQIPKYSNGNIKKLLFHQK
Sequence of Androgen receptor (Homo sapiens) (P10275 whole entry, looked up): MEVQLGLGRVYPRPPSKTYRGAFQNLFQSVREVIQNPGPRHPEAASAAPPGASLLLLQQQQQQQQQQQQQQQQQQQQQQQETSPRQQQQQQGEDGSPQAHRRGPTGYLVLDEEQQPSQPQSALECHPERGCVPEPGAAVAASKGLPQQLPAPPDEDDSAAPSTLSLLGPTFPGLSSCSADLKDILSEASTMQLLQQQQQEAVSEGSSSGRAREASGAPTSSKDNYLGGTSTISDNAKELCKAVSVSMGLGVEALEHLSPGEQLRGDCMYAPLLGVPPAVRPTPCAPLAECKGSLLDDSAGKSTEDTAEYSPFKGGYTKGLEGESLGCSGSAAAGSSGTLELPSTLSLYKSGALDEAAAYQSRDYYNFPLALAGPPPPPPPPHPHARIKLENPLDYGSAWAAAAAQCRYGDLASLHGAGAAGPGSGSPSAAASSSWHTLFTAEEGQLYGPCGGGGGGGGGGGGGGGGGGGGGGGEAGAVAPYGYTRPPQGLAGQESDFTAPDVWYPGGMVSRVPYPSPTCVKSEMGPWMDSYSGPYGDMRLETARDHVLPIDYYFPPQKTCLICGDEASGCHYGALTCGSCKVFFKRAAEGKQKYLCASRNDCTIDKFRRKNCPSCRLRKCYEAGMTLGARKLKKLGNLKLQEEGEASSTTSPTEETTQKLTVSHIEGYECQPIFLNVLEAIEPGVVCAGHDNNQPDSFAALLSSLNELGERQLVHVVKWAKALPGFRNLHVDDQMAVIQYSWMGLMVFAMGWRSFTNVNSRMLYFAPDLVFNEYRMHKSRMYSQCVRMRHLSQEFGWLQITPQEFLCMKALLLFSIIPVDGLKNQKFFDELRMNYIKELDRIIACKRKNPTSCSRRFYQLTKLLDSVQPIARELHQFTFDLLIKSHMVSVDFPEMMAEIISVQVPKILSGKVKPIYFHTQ

As for `CC(C)N(c1ccccc1)C(C)C`, the result in assay [1], in assay [2], in assay [3], in assay [4], in [5] and in assay [6] was inactive. For the same compound, the result in assay [7], in [8], in assay [10] and in assay [11] was inactive. In addition, the Potency entry in assay [9], in assay [12], in [13], in assay [14], in [15] and in assay [16] was “inactive” in each case.
`CC1(C)S[C@@H]2[C@H](N=CN3CCCCCC3)C(=O)N2[C@H]1C(=O)O`: the result in assay [1], in assay [2], in assay [3], in assay [4], in [5] and in assay [6] was inactive. Moreover, the result in assay [7], in [8], in [10] and in assay [11] was inactive. Also, the Potency in assay [9] was 21.3 µM (active). For the same compound, the Potency entry in assay [12], in assay [13], in assay [14], in [15] and in assay [16] was “inactive” in each case.
On to `O=C(O)Cc1cn(-c2ccccc2)nc1-c1ccc(Cl)cc1`, for which the call in assay [1], in assay [2], in assay [3], in assay [4], in [5] and in assay [6] was inactive. Further, the compound was called inactive in [7], in assay [8], in assay [10] and in [11]. In addition, the Potency result in [9], in assay [12], in [13], in assay [14], in assay [15] and in [16] was “inactive” throughout.
With `CC(=O)OC(C)OC(=O)C(C)c1ccc(-c2ccccc2)c(F)c1` (configuration not stated), the outcome in assay [1], in assay [2], in assay [3], in [4], in assay [5] and in [6] was inactive. Besides, the call in [7], in [8], in assay [10], in assay [11], in assay [18] and in [19] was inactive. In addition, the Potency entry in assay [9], in assay [12], in assay [13], in assay [14], in assay [15] and in [17] was “inactive” throughout. The Potency entry in [16] and in [20] was “inactive” in each case.
On to `CC(C)c1ccc2cc(C(C)C)ccc2c1`, for which the compound was called inactive in assay [1], in [2], in [3], in assay [4], in assay [5] and in assay [6]. In addition, the result in [7], in [8], in assay [10], in assay [11], in assay [18] and in assay [19] was inactive. The Potency result in assay [9], in assay [12], in assay [13], in assay [14], in [15] and in assay [17] was “inactive” throughout. In addition, the Potency result in [16] and in [20] was “inactive” in each case.
`CCNC(=O)C1CC(C)CCC1C(C)C` (configuration not stated): the call in assay [1], in [2], in [3], in assay [4], in [5] and in [6] was inactive. Besides, the outcome in assay [7], in [8], in assay [10] and in assay [11] was inactive. Also, the Potency entry in assay [9], in assay [12], in assay [13], in assay [14] and in [15] was “inactive” in each case.
`COc1cc(NS(=O)(=O)c2ccc(N)cc2)nc(OC)n1`: the fluorescence, % of fluorescein in assay [1] is 0.0037% [at 18.6 µM]. The fluorescence, % of fluorescent control in assay [2] was 0.0589% [at 18.6 µM]; in assay [4], 0.0115% [at 18.6 µM]; in [6], -0.0655% [at 18.6 µM]; in [8] it was 0.0701% [at 18.6 µM]. In addition, the activity change in [3] is -0.0247% [at 18.6 µM]. Also, in [5], the fluorescence, % of Rose Bengal was 0.441% [at 18.6 µM]. Moreover, the fluorescence, % of fluorescein control in assay [7] is -0.0376% [at 18.6 µM]. The Potency result in assay [9], in assay [12], in assay [13], in assay [14], in assay [15] and in [17] was “inactive” each time. Besides, in assay [20], the Potency result was “inactive”. For the same compound, the outcome in assay [10], in assay [11], in assay [18] and in [19] was inactive.
